From PubChem BioAssay
The source made the active and inactive calls.

Tests used:
[1] = tested on: Plasmodium falciparum Sir2 (PF13_0152, Sir2A); test: Plasmodium falciparum Sir2A binding compounds – biochemical, small-molecule microarray, 635 nm fluorescence, primary screen (AID 1098); conditions: fluorescence 635 nm, higher = more signal;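 note: score merges spot fluorescence intensity with its signal-to-noise ratio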
[2] = probe aDKK1 binding to arrayed compounds – biochemical, biotinylated probe, 635/667 nm fluorescence, primary screen (AID 1099); conditions: small-molecule microarray, higher = more signal;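 note: score merges 667nm spot fluorescence with signal to noise across triplicate slides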
[3] = probe aCHRDL2 binding to arrayed compounds – biochemical, biotinylated probe, 635/667 nm fluorescence, primary screen (AID 1100); conditions: small-molecule microarray, higher = more signal
[4] = change in splice reporter luminescence, either direction, cell-based, HEK293, spliceosome inhibition project, primary screen (AID 1101); conditions: HEK293 splicing luciferase reporter, 24 h, higher = more signal, called active from +8 up or from −8 down;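 note: HEK293 cells carrying a splicing-competent luciferase reporter gene; test concentration not given here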
[5] = target: Fibroblast growth factor 10 (Homo sapiens) (UniProt O15520); test: compounds binding fibroblast growth factor 10 – biochemical, small-molecule microarray, 635 nm fluorescence, primary screen (AID 1102); conditions: FGF10 binding, fluorescence 635 nm, higher = more signal
[6] = tested on: glycogen synthase kinase-3 (GSK3A per assay name; protocol says GSK3B); test: compounds binding glycogen synthase kinase-3 – biochemical, small-molecule microarray, 635 nm fluorescence, GSK3A, primary screen (AID 1103); conditions: fluorescence 635 nm, higher = more signal; note: the record names both GSK3A and GSK3B
[7] = target: Epidermal growth factor receptor (Homo sapiens) (UniProt P00533); test: compounds binding epidermal growth factor receptor – biochemical, small-molecule microarray, 635 nm fluorescence, primary screen (AID 1104); conditions: EGFR binding, higher = more signal;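 note: score merges 667 nm emission intensity with spot signal to noise over triplicate slides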
[8] = target: Follistatin-related protein 3 (Homo sapiens) (UniProt O95633); test: compounds binding follistatin-related protein 3 – biochemical, small-molecule microarray, 635 nm fluorescence, primary screen (AID 1105); conditions: FSTL3 binding, higher = more signal;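 note: score merges emission near 667 nm and signal to noise per printed spot across three slides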
[9] = target: Dickkopf-related protein 1 (Homo sapiens) (UniProt O94907); test: small molecules binding DKK1 protein – biochemical, small-molecule microarray, 635 nm fluorescence scan, primary screen (AID 1106); conditions: higher = more signal;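 note: score merges emission near 667 nm with signal to noise over three replicate slides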
[10] = tested on: Inhibin beta A chain (activin A); test: small molecules binding activin A – biochemical, small-molecule microarray, 635 nm fluorescence scan, primary screen (AID 1107); conditions: INHBA, higher = more signal;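 note: mouse activin A protein probed at 4.33 µg/mL on printed slides; score merges bound-protein fluorescence near 667 nm with spot signal-to-noise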
[11] = tested on: Human papillomavirus type 1a protein E7 (residues 44-93); test: small molecules binding HPV E7 44-93 – biochemical, small-molecule microarray, residues 44-93, 635 nm fluorescence, primary screen (AID 1108); conditions: fluorescence 635 nm, higher = more signal;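 note: E7 fragment applied at 1 µg/mL in TBST for 1 h at 4 C; score combines spot fluorescence with its signal to noise ratio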
[12] = hepatitis C replication reporter changes, two-sided – Huh7 cells, luciferase reporter, HCV replication inhibitor project, primary screen (AID 1109); conditions: Huh7 HCV replicon luciferase reporter, 48 h; higher = more signal;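 note: huh7 hepatoma cells harbouring a luciferase neomycin HCV replicon reporter; luciferase luminescence as measure of HCV replicon replication; test concentration not given here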
[13] = target: Left-right determination factor 2 (Homo sapiens) (UniProt O00292); test: small molecules binding LEFTY2 protein – biochemical, small-molecule microarray, 635 nm fluorescence scan, primary screen (AID 1110); conditions: higher = more signal
[14] = target: Calmodulin-1 (Homo sapiens) (UniProt P0DP23); test: small molecules binding calmodulin-1 with EGTA – biochemical, small-molecule microarray, Cy5-labelled CALM1, profiling panel (AID 1111); conditions: Cy5-CALM1 binding fluorescence, higher = more signal;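 note: labelled calmodulin applied in Tris saline Tween buffer holding calcium plus EGTA and DTT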
[15] = target: Calmodulin-1 (Homo sapiens) (UniProt P0DP23); test: small molecules binding Ca-loaded calmodulin-1 – biochemical, small-molecule microarray, Cy5-labelled CALM1, plus calcium, artefact control for SMM control-protein annotation, profiling panel (AID 1112); conditions: Cy5-CALM1 binding fluorescence, higher = more signal;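 note: score merges spot fluorescence with signal to noise from triplicate slides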
[16] = probe aWnt5a binding to arrayed compounds – biochemical, biotinylated probe, 635/667 nm fluorescence, primary screen (AID 1113); conditions: small-molecule microarray, higher = more signal;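 note: score merges 667 nm fluorescence intensity with signal-to-noise per printed feature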
[17] = probe aShh binding to arrayed compounds – biochemical, biotinylated probe, 635/667 nm fluorescence, primary screen (AID 1114); conditions: small-molecule microarray, higher = more signal;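 note: probe is biotin-labelled aShh protein from a stem cell growth factor screen; measures binding of labelled protein to compounds printed on the slide; score merges feature fluorescence at 667 nm with signal-to-noise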
[18] = probe aNog binding to arrayed compounds – biochemical, biotinylated probe, 635/667 nm fluorescence, primary screen (AID 1115); conditions: small-molecule microarray, higher = more signal;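 note: probe is biotinylated aNog protein used at 0.15 µg/mL for 1 h at 4 C; z-score combines 667 nm fluorescence of each spot with its signal to noise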
[19] = target: Torsin-1A-interacting protein 1 (Homo sapiens) (UniProt Q5JTV8); test: compound microarray binding of lysate hLAP1 – cell lysate, small-molecule microarray, COS7 lysate, 635/667 nm fluorescence, primary screen (AID 1116); conditions: 635 nm fluorescence, higher = more signal
[20] = target: Alpha-bungarotoxin (Bungarus multicinctus) (UniProt P60615); test: compounds binding labelled alpha-BTX control protein – biochemical, small-molecule microarray, Alexa647 label, 635/667 nm fluorescence, artefact control for SMM control protein annotation, profiling panel (AID 1117); conditions: alpha-BTX-A647 binding fluorescence, higher = more signal
Sequence of Alpha-bungarotoxin (Bungarus multicinctus) (P60615 whole entry, looked up): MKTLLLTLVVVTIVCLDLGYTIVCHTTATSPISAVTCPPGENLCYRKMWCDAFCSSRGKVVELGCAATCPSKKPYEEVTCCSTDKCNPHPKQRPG

Sequence of Torsin-1A-interacting protein 1 (Homo sapiens) (Q5JTV8 whole entry, looked up): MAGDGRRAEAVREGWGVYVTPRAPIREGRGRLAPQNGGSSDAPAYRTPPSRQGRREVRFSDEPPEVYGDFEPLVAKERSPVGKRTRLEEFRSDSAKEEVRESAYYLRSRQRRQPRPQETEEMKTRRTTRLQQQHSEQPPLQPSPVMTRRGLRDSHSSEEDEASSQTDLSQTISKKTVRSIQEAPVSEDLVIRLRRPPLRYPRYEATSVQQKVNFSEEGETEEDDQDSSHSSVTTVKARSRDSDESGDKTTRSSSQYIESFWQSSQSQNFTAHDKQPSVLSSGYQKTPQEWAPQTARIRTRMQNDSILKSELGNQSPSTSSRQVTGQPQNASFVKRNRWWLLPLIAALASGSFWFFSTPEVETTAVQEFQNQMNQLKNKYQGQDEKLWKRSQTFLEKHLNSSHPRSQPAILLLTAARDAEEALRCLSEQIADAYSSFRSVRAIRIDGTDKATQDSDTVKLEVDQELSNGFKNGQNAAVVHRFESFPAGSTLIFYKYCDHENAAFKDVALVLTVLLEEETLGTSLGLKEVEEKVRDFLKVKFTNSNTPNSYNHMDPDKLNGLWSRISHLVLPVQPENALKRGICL
Sequence of Epidermal growth factor receptor (Homo sapiens) (P00533 whole entry, looked up): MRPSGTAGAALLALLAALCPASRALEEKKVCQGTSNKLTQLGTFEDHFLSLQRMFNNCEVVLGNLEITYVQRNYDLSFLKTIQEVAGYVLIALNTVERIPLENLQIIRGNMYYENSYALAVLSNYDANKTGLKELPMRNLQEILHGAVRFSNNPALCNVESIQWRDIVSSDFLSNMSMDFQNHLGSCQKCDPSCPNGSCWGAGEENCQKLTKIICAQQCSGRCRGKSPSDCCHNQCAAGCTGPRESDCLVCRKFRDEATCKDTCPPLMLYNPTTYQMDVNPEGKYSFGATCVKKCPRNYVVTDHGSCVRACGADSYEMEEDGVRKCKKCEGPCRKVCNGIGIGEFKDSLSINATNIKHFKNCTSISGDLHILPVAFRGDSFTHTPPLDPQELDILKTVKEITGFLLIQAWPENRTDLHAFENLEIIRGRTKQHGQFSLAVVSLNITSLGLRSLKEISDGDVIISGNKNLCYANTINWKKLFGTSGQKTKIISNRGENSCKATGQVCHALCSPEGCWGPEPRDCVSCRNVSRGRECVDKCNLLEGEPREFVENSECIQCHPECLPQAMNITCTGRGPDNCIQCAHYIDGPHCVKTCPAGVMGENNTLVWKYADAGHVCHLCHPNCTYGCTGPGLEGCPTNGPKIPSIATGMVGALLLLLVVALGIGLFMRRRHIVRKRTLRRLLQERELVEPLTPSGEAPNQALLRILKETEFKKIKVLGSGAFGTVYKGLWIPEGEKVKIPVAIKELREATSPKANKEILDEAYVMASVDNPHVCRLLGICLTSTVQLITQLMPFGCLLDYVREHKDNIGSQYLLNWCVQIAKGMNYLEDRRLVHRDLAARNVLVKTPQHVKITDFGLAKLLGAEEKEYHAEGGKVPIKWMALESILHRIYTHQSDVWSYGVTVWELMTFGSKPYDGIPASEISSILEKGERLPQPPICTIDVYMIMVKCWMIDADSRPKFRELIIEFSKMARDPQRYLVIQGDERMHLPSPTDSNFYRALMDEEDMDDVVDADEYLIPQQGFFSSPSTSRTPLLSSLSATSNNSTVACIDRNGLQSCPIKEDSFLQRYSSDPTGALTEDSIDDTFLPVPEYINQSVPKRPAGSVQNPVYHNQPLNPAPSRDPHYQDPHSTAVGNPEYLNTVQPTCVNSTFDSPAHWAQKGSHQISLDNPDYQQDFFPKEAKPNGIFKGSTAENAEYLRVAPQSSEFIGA
Sequence of Left-right determination factor 2 (Homo sapiens) (O00292 whole entry, looked up): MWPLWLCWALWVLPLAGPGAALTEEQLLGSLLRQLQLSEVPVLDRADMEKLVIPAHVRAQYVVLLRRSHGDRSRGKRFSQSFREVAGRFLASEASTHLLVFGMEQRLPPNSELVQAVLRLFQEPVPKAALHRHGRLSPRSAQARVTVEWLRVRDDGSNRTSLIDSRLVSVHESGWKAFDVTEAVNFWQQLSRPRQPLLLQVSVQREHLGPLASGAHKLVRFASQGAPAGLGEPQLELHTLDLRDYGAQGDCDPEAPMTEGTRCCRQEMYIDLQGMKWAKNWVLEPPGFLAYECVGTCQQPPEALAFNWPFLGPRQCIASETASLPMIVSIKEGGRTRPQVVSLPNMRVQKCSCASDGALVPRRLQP
Sequence of Dickkopf-related protein 1 (Homo sapiens) (O94907 whole entry, looked up): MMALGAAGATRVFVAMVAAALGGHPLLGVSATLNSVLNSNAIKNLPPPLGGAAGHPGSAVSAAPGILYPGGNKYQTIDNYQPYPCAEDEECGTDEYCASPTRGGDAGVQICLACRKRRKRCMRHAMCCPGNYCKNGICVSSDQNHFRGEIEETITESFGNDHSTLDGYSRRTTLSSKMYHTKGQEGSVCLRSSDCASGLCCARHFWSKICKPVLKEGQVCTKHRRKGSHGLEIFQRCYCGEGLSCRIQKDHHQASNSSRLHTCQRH
Sequence of Fibroblast growth factor 10 (Homo sapiens) (O15520 whole entry, looked up): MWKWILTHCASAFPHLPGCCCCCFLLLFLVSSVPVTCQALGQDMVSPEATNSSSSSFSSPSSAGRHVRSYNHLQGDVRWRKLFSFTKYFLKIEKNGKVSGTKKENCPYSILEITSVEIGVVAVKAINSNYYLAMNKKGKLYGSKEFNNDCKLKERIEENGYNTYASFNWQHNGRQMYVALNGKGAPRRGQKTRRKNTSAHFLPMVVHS
Sequence of Follistatin-related protein 3 (Homo sapiens) (O95633 whole entry, looked up): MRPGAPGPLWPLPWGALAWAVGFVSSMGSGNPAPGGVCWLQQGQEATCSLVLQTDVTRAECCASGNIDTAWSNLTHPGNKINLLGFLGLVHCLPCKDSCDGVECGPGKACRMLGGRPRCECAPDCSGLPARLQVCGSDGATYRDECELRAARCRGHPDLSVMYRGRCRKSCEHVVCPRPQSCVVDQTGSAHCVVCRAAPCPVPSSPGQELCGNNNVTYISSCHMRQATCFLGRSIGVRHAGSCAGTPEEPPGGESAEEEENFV

| Compound | composite z-score [1] | composite z-score [2] | composite z-score [3] | z-score [4] | composite z-score [5] | composite z-score [6] | composite z-score [7] | composite z-score [8] | composite z-score [9] | composite z-score [10] | composite z-score [11] | z-score [12] | composite z-score [13] | composite z-score [14] | composite z-score [15] | composite z-score [16] | composite z-score [17] | composite z-score [18] | composite z-score [19] | composite z-score [20] |
| --- | --- | --- | --- | --- | --- | --- | --- | --- | --- | --- | --- | --- | --- | --- | --- | --- | --- | --- | --- | --- |
| C#CCN([C@@H](Cc1ccc(O)cc1)C(=O)OC)[C@@H](/C=C/C1CC1)[C@H](O)Cc1ccccc1 | -0.189 | -0.236 | -0.26 | 0.25 (inactive) | -0.251 | -0.689 | -0.0832 | 0.122 | 0.103 | 0.644 | -0.184 | -3 | -0.0906 | -0.634 | -1.04 | -0.0425 | -0.223 | -0.407 | 0.0583 | -0.0345 |
| COC(=O)[C@@]1(Cc2ccc(OC)cc2)[C@H]2c3cc(C(=O)N(C)C)n(CCO)c3C[C@H]2CN1C(=O)c1ccccc1 | 0.137 | 1.14 | 1.27 | 0.994 (inactive) | 0.0882 | -0.402 | -0.735 | -0.42 | -1.18 | 1.07 | -0.317 | -0.441 | -0.511 | 1.67 | 1.1 | -0.0398 | 0.0044 | -0.426 | 3.28 | 1.18 |
| COc1ccc(C#Cc2ccc3c(c2)[C@]2(C(=O)N3)[C@H](c3ccc(O)cc3)N3[C@H](c4ccccc4)[C@H](c4ccccc4)OC(=O)[C@H]3[C@@H]2C(=O)O)cc1 | 1.04 | -0.901 | -0.596 | -0.518 (inactive) | 0.368 | 0.74 | -0.209 | -0.114 | -0.474 | 0.326 | 1.19 | -0.327 | -0.172 | 0.69 | 0.805 | 0.0293 | -0.315 | 1.49 | 0.684 | -0.0251 |
| C=CCOC(=O)[C@H]1[C@@H]2C(=O)O[C@@H](c3ccccc3)[C@@H](c3ccccc3)N2[C@@H](c2ccc(OCCOC(=O)[C@@H]3C[C@@H]4C(=O)N[C@@H](CCCCN(C)C)C(=O)N4[C@@H]3c3ccc(O)cc3)cc2)[C@]12C(=O)Nc1ccccc12 | 0.913 | 0.173 | 0.0016 | -0.311 (inactive) | 1.03 | 1.32 | 0.961 | 1.43 | 1.27 | -0.471 | -0.541 | -2.88 | 1.08 | -1.35 | -1.07 | -0.124 | -0.0709 | -0.106 | 1.17 | -0.23 |
| [N-]=[N+]=NCc1ccccc1C[C@]1(C(N)=O)N=C(c2ccc(OCCCO)cc2)O[C@H]1c1ccccc1 | 1 | 0.774 | 0.827 | -0.0612 (inactive) | 0.703 | 0.854 | -1.17 | -0.188 | -1.14 | -0.0778 | 1.45 | -2.07 | -1.1 | 0.637 | 0.784 | 0.0003 | 0.14 | 0.581 | 2.27 | 0.623 |
| COc1cc(OC)c(C(O)C2C=CC3C(=O)N(C)C(=O)C3N2NC(=O)OC(C)(C)C)cc1Br (stereo not given) | 1.07 | 0.993 | 1.15 | 1.51 (inactive) | 1.32 | 1.33 | 0.26 | 1.41 | 0.057 | 0.594 | 1.45 | -0.706 | 0.469 | 1.74 | 0.767 | 0.302 | 0.551 | 1.71 | 1.26 | 1.85 |
| O=C1O[C@@H](c2ccccc2)[C@@H](c2ccccc2)N2[C@@H](c3ccc(O)cc3)[C@]3(C(=O)Nc4ccc(C#CC5=CCCCC5)cc43)[C@@H](C(=O)NC[C@H](O)c3ccccc3)[C@H]12 | 1.12 | 0.603 | 0.757 | -1.41 (inactive) | 1.41 | 1.28 | 0.829 | 1.42 | 1.49 | 1.02 | 1.4 | -1.31 | 0.915 | 1.11 | 0.293 | 0.0964 | -0.0769 | 0.654 | 1.52 | 0.774 |
| CC(=O)NCCCC[C@@H]1NC(=O)[C@@H]2C[C@H](C(=O)NCCCC[N+](C)(C)C)[C@H](c3ccc(O)cc3)N2C1=O | 1.46 | -0.151 | -0.295 | -1.47 (inactive) | 1.33 | 0.301 | 0.753 | 1.47 | 1.76 | -0.261 | 0.364 | -0.307 | 1.35 | -0.206 | 0.32 | -0.0758 | 0.366 | 0.33 | 1.06 | 1.57 |
| COCC1=C2[C@@H](CCc3ccccc3)OB(O)C[C@@H]2[C@@H]2C(=O)C=CC(=O)[C@@H]2C1 | 0.367 | -0.0473 | -0.0343 | 1.2 (inactive) | 0.378 | 0.679 | 0.149 | 0.647 | 0.489 | 0.27 | 1.01 | -2.08 | 0.363 | 1.03 | 0.344 | -0.101 | 0.0684 | 0.26 | 0.236 | 1.43 |
| CC(C)C(CO)N1C(=O)[C@@H]2C3C(=O)OCCC/C=C\[C@H]3OC23C=CCN(C(C)(C)C)C(=O)[C@@H]13 (stereo not given in full) | 1.2 | -0.456 | -0.384 | 0.476 (inactive) | -0.598 | 0.0664 | -0.44 | -0.504 | -0.268 | 1.05 | -0.0297 | -0.57 | -0.383 | -0.903 | -0.804 | -0.124 | 0.0141 | -0.368 | -0.24 | -1.54 |
| CCCCCCc1nc(C2CC2)cc2c1[Si](C(C)C)(C(C)C)O[C@H]2c1ccccc1 | 0.454 | -0.312 | -0.191 | 0.214 (inactive) | 0.402 | -0.213 | 0.341 | 0.274 | 0.546 | 0.741 | -1.1 | -0.0742 | 0.359 | -0.806 | -0.852 | -0.154 | -0.157 | -0.422 | -0.186 | -0.271 |
